# Values without a mark were called inactive. Calls of active or inactive are those of the source.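 Rule for the calls: active = inhibition at or above 50% relative to wild type and mutant plate controls; inactive = inhibition below 50%.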
# Experiment: loss of swimming-algae plug formation – whole organism, Chlamydomonas reinhardtii, WT vs cilia-less mutant, absorbance, 96-well, primary screen (AID 463189);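 note: 0% = wild type cc124 cells in DMSO and 100% = ciliumless bld1 mutant cells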
# Conditions: Chlamydomonas reinhardtii gravitaxis, OD600 absorbance, 2 days; at 10 µM; active compounds read high
row,Structure (SMILES),inhibition
1,Clc1ccc(N2CC3CCC(C2)N3)nn1,1.03%
2,NC(=O)c1ccc(OCC(O)CN2CC=C(c3ccc(F)cc3)CC2)cc1 (stereo not drawn),-9.43%
3,NC(=O)COc1c(F)cc(SCCNS(=O)(=O)c2ccccc2)cc1F,4.45%
4,C[C@@H]1O[C@H](C[N+](C)(C)C)C[C@H]1O,3.38%
5,CCCN(CCC)C1CCc2cccc(O)c2C1 (stereo not drawn),1.17%
6,COc1cc(C=C(C#N)C#N)cc(O)c1O,10.5%
7,C/C(O)=C(\C#N)C(=O)Nc1cc(Br)ccc1Br,2.1%
8,NCC(O)c1ccc(O)cc1 (stereo not drawn),5.37%
9,C#CCN(C)[C@@H](C)Cc1ccccc1,7.92%
10,CN1C[C@@H](CS(=O)(=O)N(C)C)C[C@@H]2c3cccc4c3c(cn4C)C[C@H]21,4.5%
11,COc1cc(CCN)ccc1O,2.21%
12,N#CC(=Cc1ccc(O)c(O)c1)C(N)=S,10.3%
13,O=[N+]([O-])c1ccc2nc(N3CCNCC3)ccc2c1,14.2%
14,CCCCCCC(C)(C)c1ccc([C@@H]2C[C@H](O)CC[C@H]2CCCO)c(O)c1,-3.04%
15,CC1OC1P(=O)(O)O (stereo not drawn),0.291%
16,c1ccc2c(c1)[I+]c1ccccc1-2,152% (active)
17,C[C@@H]1O[C@@H](O[C@H]2C[C@@H](O)[C@]3(CO)[C@@H]4C(CC[C@]3(O)C2)[C@@]2(O)CC[C@H](C3COC(=O)C3)[C@@]2(C)C[C@H]4O)[C@H](O)[C@H](O)[C@H]1O (stereo partly drawn),0.796%
18,C=C(C)[C@H]1Cc2c(ccc3c2O[C@@H]2COc4cc(OC)c(OC)cc4[C@@H]2C3=O)O1,4.66%
19,Ic1ccccc1CNC1C2CCN(CC2)C1C(c1ccccc1)c1ccccc1 (stereo not drawn),75.8% (active)

row,Structure (SMILES),inhibition
1,CCCn1c(C)c(C(=O)c2ccc3ccccc3c2)c2ccccc21,18.5%
2,CCCCCCCCC(=O)NCc1ccc(O)c(OC)c1,12.3%
3,COc1ccccc1N1CCNCC1,6.65%
4,Cc1o[nH]c(=O)c1CC(N)C(=O)O (stereo not drawn),5.41%
5,Cc1sc2ccccc2c1CC1=NCCN1,20.7%
6,Cn1cnc(CCN)c1,3.08%
7,Clc1cccc(N2CCNCC2)c1,1.7%
8,CC(N)C(=O)OC(C)(C)Cc1ccc(Cl)cc1 (stereo not drawn),-6.83%
9,CCCN(CCC)C(=O)Cc1c(-c2ccc(Cl)cc2)nc2c(Cl)cc(Cl)cn12,-9.74%
10,COc1cc(C(O)CN)ccc1O (stereo not drawn),2.77%
11,C[C@]12CC[C@H]3[C@@H](CCC4C[C@H](O)CC[C@@]43C)[C@@H]1CC[C@@H]2O (stereo partly drawn),2.75%
12,CCN1C[C@]2(C)CC[C@H](O)[C@@]34C5C[C@@H]6[C@@H](OC)C[C@@](O)(C5[C@H]6O)[C@@H](CC23)C14 (stereo partly drawn),7.34%
13,OCc1cnc[nH]1,3.19%
14,NC(N)=NOCC[C@H](N)C(=O)O,-0.094%
15,C[N+](C)(C)CC(=O)O,3.38%
16,C[C@]12Cc3cn4c(nc3C=C1CCC1C2CC[C@@]2(C)[C@H]1CC[C@@]2(O)C#N)nc1ccccc14 (stereo partly drawn),72.1% (active)
17,Cc1nc(-c2ccc(-c3ccc(C(=O)N4CCc5cc6c(cc54)C4(CCN(C)CC4)CO6)cc3)c(C)c2)no1,141% (active)
18,O=C(O)C1C2CCC(O2)C1C(=O)O (stereo not drawn),-11.7%
19,CC[N+](CC)(CC)CC,6.89%
